Compound activity: PubChem BioAssay, National Center for Advancing Translational Sciences (NCATS)
DT40 TDP1 no CPT – qHTS for Inhibitors of human tyrosyl-DNA phosphodiesterase 1 (TDP1): qHTS in cells in absence of CPT; AID 686978, 2013; DT40 Tdp1-/- hTDP1 cells, no CPT, ATP luminescence, 48 h; Potency, µM (top dose mostly 46.2 µM), most hits filed as inhibitors; hit rate 15% among 420,000; note: nearly all actives have a fitted effect of over 55% in size
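Chicken DT40 Tdp1-/- cells complemented with human TDP1, screened without camptothecin (DMSO vehicle only), 400 cells/well. Compounds pin-transferred, cells incubated at 37 °C for at least 48 hr. Growth read as ATP-dependent luminescence (CellTiter-Glo, 30 min at RT).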
TDP1 cell CPT – DT40-hTDP1 cell growth loss with CPT; AID 686979; Potency, µM (titrated, usually from 46.2 µM), actives largely listed as inhibitors; chicken DT40 Tdp1-/-;hTDP1 cells + 20 nM CPT, ATP luminescence, 48 h; hit rate 12% among 420,000; note: nearly all actives have a fitted effect of over 55% in size
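Chicken DT40 Tdp1-/- cells complemented with human TDP1, 400 cells/well, exposed to compounds plus 20 nM camptothecin for at least 48 h at 37 C; viability read as ATP content by CellTiter-Glo luminescence.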
ELG1 DNA repair – inhibitors of ELG1-dependent DNA repair in HEK293T cells. HEK293T ELG1-luciferase reporter, luminescence, 16 h; DNA damage induced by 5-fluorouridine. Potency, µM (top dose mostly 46.1 µM), hits mostly inhibitors. hit rate 2.3% among 330,000. AID 504467; note: nearly all actives have a fitted effect of over 55% in size
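DMSO vehicle served as the neutral condition. Each well held 2,000 cells given 5-fluorouridine plus compound; after 16 hr at 37 °C/5% CO2, ONE-Glo was added and luciferase measured 30 min later.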
IL1B secr inh – inflammasome signaling inhibition, IL-1 beta readout | THP-1 LPS/ATP IL-1B secretion, AlphaLISA, 16 h; hits give low values | activity change, % at 57.5 µM | hit rate 4.7% among 360,000 | AID 743279; in the data active = activity change below about -50%; inconclusive = mostly about -30% to -49%
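THP-1 cells pretreated 1 hr with compounds (up to 57.5 uM final), then stimulated with LPS (250 ng/mL final) plus ATP (1.25 mM final); secreted IL-1B measured by AlphaLISA after 16 hr, decreased signal indicating inhibition.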
HT1080 IDH1KD tx – kills HT-1080 cells with IDH1 knockdown | HT-1080 IDH1 knockdown viability, ATP luminescence, 48 h | AID 686971 | hit rate 2% among 360,000 | Potency, µM (highest dose often 46.1 µM), hits mostly cytotoxic
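IDH1KD HT-1080 cells, 750/well, RPMI + 5% FBS; compound pinned after 2 h settling; 48 h, 37 °C; CellTiter-Glo luminescence; % activity normalised to DMSO and no-cell wells; curves fitted, classed by r2 and efficacy.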
HT1080NT lethal – kills 2HG-producing HT-1080-NT fibrosarcoma cells; hit rate 1.6% among 360,000; HT-1080-NT fibrosarcoma viability, CellTiter-Glo ATP luminescence, 48 h; Potency, µM (titrated, usually from 46.1 µM), most hits filed as cytotoxic;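 note: NT is the 2HG producing partner of a matched IDH1 knockdown line; nearly all actives have a fitted effect of over 55% in size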
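750 cells/well, RPMI + 5% FBS; 2 h settle, compound pin-transfer, 48 h at 37 degrees C. CellTiter-Glo 10 min RT, luminescence. Normalized to DMSO and media-only wells.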
Hits are given with their value; i = inactive; ? = inconclusive; nt = no result shown; [ ] = dose if it differs, or a comment. Only some compounds are listed: those with a hit (about 19% of all), similar ones and a draw of the others. Unless noted, calls come from the whole dose curve; as a rule, active = well fitted curve in the direction sought with a large enough effect; inconclusive = small, poorly fitted or top-dose-only effect, or another doubt; inactive = no such curve, though single readings can be large; an effect the other way counts as inactive or inconclusive.

SMILES | DT40 TDP1 no CPT | TDP1 cell CPT | ELG1 DNA repair | IL1B secr inh | HT1080 IDH1KD tx | HT1080NT lethal
CC(C)c1ccc(-c2csc3nc[nH]c(=O)c23)cc1 | ? | i | ? | i | i | i
COc1ccc(-c2noc(CCC(=O)NC3CCN(Cc4ccccc4)CC3)n2)cc1 | 11.6µM | ? | i | i | i | i
Cc1cccc(N=C2NC(=O)/C(=C\c3cccs3)S2)c1 | 9.2µM | 13µM | ? | i | i | i
CC(=O)c1c(C)[nH]c(C(=O)OCCOc2ccccc2)c1C | 9.2µM | ? | ? | i | ? | i
COc1cc2cnc(-c3ccccc3F)cc2cc1OC | ? | i | ? | i | i | i
CN1c2ccccc2C(O)=C(C(=S)Nc2ccccc2)S1(=O)=O | 25.9µM | 18.4µM | i | i | i | i
Cc1ccccc1Cc1c(C)nc2c(-c3ccccc3)c(C)[nH]n2c1=O | 21µM | ? | nt | nt | nt | nt
NS(=O)(=O)c1cccc(NC(=O)Cn2cc(C(F)(F)F)cc(Cl)c2=O)c1 | i | i | i | i | i | i
COc1cc(NS(=O)(=O)c2ccc(-n3cccn3)cc2)cc(OC)c1 | 12µM | 13µM | nt | i | i | i
Cc1cccc(NC(=O)CSc2nccn2Cc2ccc(F)cc2)c1C | i | i | nt | nt | nt | nt
C=CS(=O)(=O)N(Cc1ccccc1)[C@H](CO)CC(C)C | 11.2µM | 10µM | nt | -60.5 | i | i
COc1ccc(C(Nc2ccccn2)c2c(NC(=O)c3ccco3)sc(C)c2C)cc1 (configuration not stated) | ? | ? | i | ? | i | i
O=C(c1cccc(F)c1)N1CCC2(CC1)CN(c1ncccn1)C2 | i | ? | nt | nt | nt | nt
CCc1nc2ccc(C(=O)NCc3ccccc3OC)cn2c1N(CC)CCN(C)C | i | i | nt | ? | i | i
N#Cc1sc2nc(C3CC3)cc(-c3ccc(Cl)cc3)c2c1N | ? | 16µM | i | i | i | i
O=C(Cn1nc(Cl)nc1Cl)c1ccc([N+](=O)[O-])cc1 | i | ? | i | i | i | i
COCCNC(=O)c1cc2n(n1)CCCN(Cc1ccc(C)cc1)C2=O | i | i | nt | nt | nt | nt
O=C(NCCc1ccc(F)cc1)c1ccc2c(=O)n3c(nc2c1)CCC3 | i | ? | ? | i | i | i
Cc1ccccc1C(=O)Nc1cccc(C(=O)N/N=C/c2ccc3c(c2)OCO3)c1 | ? | ? | i | i | ? | ?
O=C1CN(C(=O)c2cc([N+](=O)[O-])ccc2Cl)C(c2ccc(F)cc2)c2cc(F)ccc2N1 (configuration not stated) | 15µM | ? | i | i | i | i
Cc1ccc(-c2nc3ccccn3c2C=O)cc1 | ? | ? | ? | i | i | i
C/C=C1\COC(C(=O)NCc2ccccc2)(C(F)(F)F)C=C1C=C1CCCCC1 (configuration not stated) | ? | ? | nt | i | i | i
CCOC(=O)N1CCN(C(=O)CNC(=O)c2nn(-c3ccc(OC)c(Cl)c3)c(=O)c3ccccc23)CC1 | 9.2µM | ? | ? | i | i | i
O=c1cc(-c2ccccc2[N+](=O)[O-])oc2ccccc12 | 23µM | 16µM | i | i | 12µM | ?
Fc1cccc(Cc2c(-c3ccccc3)nc3ccc(Cl)cn23)c1 | ? | ? | nt | i | i | ?
